Results filed as inconclusive are left out. Active and inactive are the calls of the source. Calls come from the whole dose curve; as a rule, active = well fitted cell-killing curve with a large enough effect; inconclusive = small, poorly fitted or top-dose-only effect; inactive = no such curve, though single readings can be large or run the other way.
Potency is the fitted concentration of half-maximal effect.

The nature of the test: qHTS of pediatric cancer cell lines to identify multiple opportunities for drug repurposing: Primary screen for SK-N-MC cells (AID 1347093). The conditions noted are these: SK-N-MC viability, CellTiter-Glo luminescence, 48 h; series mostly up to 46 µM. From the text: Drug repurposing or repositioning has been offered as a strategy for drug development in oncology programs. This approach has special potential for childhood cancers and other rare or orphan diseases, where the expected return on new drug development has been a disincentive to pharmaceuticals.
In this project we exploit the poly-pharmacology of drugs to discover new indications via phenotypic screening of a panel of 19 well-characterized cell lines derived from solid tumors seen in children and adolescents. The goal is to identify approved drugs with previously unrecognized anticancer properties that has the potential to reveal new mechanisms and biological processes involved in carcinogenesis or drug resistance. We employed a titration-based paradigm (quantitative high-throughput screening or qHTS), where all compounds were tested at multiple concentrations for their effect on cell viability. Concentration-response curves (CRCs) were derived directly from the primary screen, and both potency and efficacy values were used to identify compounds with robust bioactivity profiles. We screened the NIH Chemical Genomics Center (NCGC) Pharmaceutical Collection (NPC) and Mechanism Interrogation Plate (MIPE) small molecule collections of approved and investigational compounds against these cell lines; and measured metabolically active cells after 48 hours of compound treatment as a proxy for cell viability.
Assay Submitter: Nathalia J. Martinez, National Center for Advancing Translational Sciences, National Institutes of Health, Rockville, MD, USA; email: natalia.martinez@nih.gov
[1] Shen, M et al. Quantitative high-throughput phenotypic screening of pediatric cancer cell lines identifies multiple opportunities for drug repurposing. Oncotarget 2017 Dec 19;9(4):4758-4772. PMID 29435139.
The cells were obtained from University of North Carolina (UNC), Pediatric Preclinical Testing Program (PPT), and Coriell Institute (CI).
qHTS cell viability assay:
Cells were assayed in growth media at a density of 500-1,000 cells/well. Five microliters of cells were dispensed into 1,536-well, white, solid-bottom, TC-treated plates (Greiner Bio One) using a multidrop dispenser and incubated at 37 degrees C, 5% CO2, under a humidified atmosphere for 5 hours. Twenty-three nanoliters of compounds and controls (neutral control DMSO or positive control bortezomib at final concentration of 2.3 µM) were subsequently transferred by Kalypsys pintool. For primary screens, the MIPE collection was tested at 11-point dilutions (final concentrations range from 0.78 nM to 46 µM) and the NPC collection at 8-point dilutions (final concentrations range from 0.59nM to 46 µM). Compounds tested in follow-up screens were assayed at 11-point dilutions. Cells were incubated for 48 hours, followed by addition of 3 uL of CellTiter-Glo (Promega). After a 15 min incubation at room temperature, samples were analyzed for luminescence intensity using a ViewLux High-throughput CCD imager equipped with clear filters.
For orientation: qHTS replaces the single test concentration by a dilution series.
Turning to `O=C(Nc1ncc(SCCN2CCCC2)s1)[C@]1(c2ccc(S(=O)(=O)C3CC3)cc2)C[C@@H]1C1CCCCC1`, the Potency is 20900 nM (active).
Under `COc1ccc(-c2cc(=O)c3c(O)cc(O[C@@H]4O[C@H](CO[C@@H]5O[C@@H](C)[C@H](O)[C@@H](O)[C@@H]5O)[C@@H](O)[C@H](O)[C@@H]4O)cc3o2)cc1O` stands 7430 nM (active); under `C#C[C@]1(O)CC[C@H]2[C@H]3CCc4cc(OC)ccc4[C@H]3CC[C@@]21C`, 20900 nM (active).
As for `O=C(CCCN1CCN(c2ccc(F)cc2)CC1)NC1c2ccccc2CSc2ccccc21` (stereo not given), the figure is 20900 nM (active); as for `CC[C@H](CC#N)OC(=O)N[C@@H](C)c1cccc(NC(=O)Nc2ccc(-c3cnco3)c(OC)c2)c1`, 590 nM (active); as for `N#CC(c1ccc(Cl)cc1)c1c(Cl)cc(-n2ncc(=O)[nH]c2=O)cc1Cl` (stereo not given), 9350 nM (active).
On to `CCNC(=O)[C@H]1O[C@@H](n2cnc3c(N)nc(NCCc4ccc(CCC(=O)O)cc4)nc32)[C@H](O)[C@H]1O`, for which the Potency entry was “inactive”.
Take `CC(C)(F)C[C@H](N[C@@H](c1ccc(-c2ccc(S(C)(=O)=O)cc2)cc1)C(F)(F)F)C(=O)NC1(C#N)CC1`: the Potency entry is “inactive”.
In the case of `CN1c2ccccc2C(=O)N2CCc3c([nH]c4ccccc34)C21` (stereo not given), the Potency is 10500 nM (active).
Turning to `Nc1ccc(-c2ccc3ncc4ccc(=O)n(-c5cccc(C(F)(F)F)c5)c4c3c2)cn1`, the Potency was 0.1 nM (active).
Under `CC(NCCc1ccc(O)cc1)C(O)c1ccc(O)cc1` (stereo not given) stands “inactive”.
As for `O=C1NC(=O)C(c2cnc3ccccn23)=C1c1cn2c3c(cccc13)CN(C(=O)N1CCOCC1)CC2`, the figure is 23.5 nM (active).
On to `CC[C@H](NC(=O)[C@H](C)NC)C(=O)N1C[C@@H](O)C[C@H]1Cc1c(-c2[nH]c3cc(F)ccc3c2C[C@H]2C[C@H](O)CN2C(=O)[C@H](CC)NC(=O)[C@H](C)NC)[nH]c2cc(F)ccc12`, for which the Potency was 1180 nM (active).
As for `CC[C@]1(O)C[C@H]2CN(CCC3=c4ccccc4=N[C]3[C@@](C(=O)OC)(c3cc4c(cc3OC)N(C)[C@H]3[C@@](O)(C(N)=O)[C@H](O)[C@]5(CC)C=CCN6CC[C@]43[C@@H]65)C2)C1`, the figure is 23.5 nM (active); as for `O=C(NC[C@H](O)CO)c1ccncc1Nc1ccc(I)cc1F`, 5260 nM (active).
As for `Cc1nn(Cc2ccccc2Cl)c(C)c1CN(C)CC(O)COc1ccc(Cl)cc1` (stereo not given), the Potency was 1870 nM (active).
As for `CNc1nc(-c2ccc3c(N)n[nH]c3c2)cc(N2C[C@@H](C(=O)NC3CCCCC3)CC[C@@H]2C)n1`, the figure is 4180 nM (active).
As to `CO[C@@H]1C(N(C)C(=O)c2ccccc2)C[C@H]2O[C@]1(C)n1c3ccccc3c3c4c(c5c6ccccc6n2c5c31)C(=O)NC4=O` (stereo not given in full), the Potency is 1320 nM (active).
As for `COc1cc([C@H]2Oc3cc([C@H]4Oc5cc(O)cc(O)c5C(=O)[C@H]4O)ccc3O[C@H]2CO)ccc1O`, the figure is 20900 nM (active); as for `CS(=O)(=O)c1ccc(C2=C(c3ccccc3)C(=O)OC2)cc1`, “inactive”; as for `CC(C)(OCc1nn(Cc2ccccc2)c2ccccc12)C(=O)O`, 26400 nM (active).
As for `COc1c(C)c2c(c(O)c1CC=C(C)CCC(=O)OCCN1CCOCC1)C(=O)OC2`, the figure is 1180 nM (active); as for `Cc1ccccc1C(C(=O)NC1CCCCC1)N(C(=O)CNc1ccc(C#N)cc1)c1cccc(F)c1` (stereo not given), “inactive”.
As for `CCc1cccc(CC)c1NC(=O)N1Cc2[nH]nc(NC(=O)c3ccc(N4CCN(C)CC4)cc3)c2C1`, the figure is 833 nM (active).
For the compound `O=C(C=Cc1ccc(O)cc1)c1ccc(O)cc1O`, the Potency was 37200 nM (active).
Under `COc1cc2ncnc(Nc3cc(Br)c(O)c(Br)c3)c2cc1OC` stands 6.6 nM (active).
In the case of `C[C@@H]1O[C@@H](O[C@H]2CC[C@@]3(C)[C@H](CC[C@@H]4[C@H]3C[C@@H](O)[C@]3(C)[C@@H](C5=CC(=O)OC5)CC[C@]43O)C2)C[C@H](O)[C@@H]1O[C@H]1C[C@H](O)[C@H](O[C@H]2C[C@H](O)[C@@H](O)[C@@H](C)O2)[C@H](C)O1` (stereo in doubt), the Potency is 108 nM (active).
As for `C[C@@H]1[C@H](C)CC[C@]2(C(=O)O)CC[C@]3(C)C(=CC[C@@H]4[C@@]5(C)CC[C@H](O)C(C)(C)[C@H]5CC[C@]43C)[C@@H]12`, the Potency was 429 nM (active).
Under `CN(C)N=Nc1nc[nH]c1C(N)=O` stands 2640 nM (active); under `CCNC(=O)Nc1ccc(Oc2ncnc(N)c2C=NOC)cc1Cl`, 4690 nM (active).
As for `CN1N=C(N)c2cn([C@@H]3O[C@H](COP(=O)(O)O)[C@@H](O)[C@@H]3O)c3ncnc1c23`, the figure is 4.2 nM (active).
As for `CCC[C@H](N[C@@H](C)C(=O)N1[C@@H]2CCCC[C@H]2C[C@H]1C(=O)O)C(=O)OCC`, the figure is 3320 nM (active).
Take `O=[N+]([O-])c1ccc(Nc2ccccc2-c2ccccc2)c2nonc12`: the Potency is 29600 nM (active).
With `CC1(COc2ccc3c(c2)ncn3-c2ccc3cccc(N4CCC(N)CC4)c3n2)COC1`, the Potency was 1 nM (active).
Under `COc1cc2c(cc1OC)CC(=O)N(CCCN(C)C[C@H]1Cc3cc(OC)c(OC)cc31)CC2` stands 14800 nM (active).
Under `CN1CCN(c2cccc(Nc3nc4c(-c5ccc(S(C)(=O)=O)cc5)cccn4n3)c2)CC1` stands 1480 nM (active); under `COc1ccc(-c2oc3c(CC=C(C)C)c(O)cc(O)c3c(=O)c2O)cc1`, 9350 nM (active); under `C=C1[C@H](n2cnc3c(=O)[nH]c(N)nc32)C[C@H](O)[C@H]1CO`, 18.7 nM (active).
`CCOC(=O)N1CCN([N+]([O-])=NOc2cc(ON=[N+]([O-])N3CCN(C(=O)OCC)CC3)c([N+](=O)[O-])cc2[N+](=O)[O-])CC1`: the Potency entry is “inactive”.
On to `CCNC(=O)c1noc(-c2cc(C(C)C)c(O)cc2O)c1-c1ccc(CN2CCOCC2)cc1`, for which the Potency was 52.6 nM (active).
